Reference: the supplement of paper PMC11732987, “Enantioselective OTUD7B fragment discovery through chemoproteomics screening and high-throughput optimisation” (Communications Chemistry, 2025)
Values without a mark were called inactive.

Legend:
Assay in all cases: log2 ratio of Biotin-Ahx-Ub-VS probe labelling (fragment/DMSO); higher = less target engagement (more negative = stronger competition), active = hit call of the paper (q ≤ 0.05, log2 ratio ≤ -1)
Conditions in all cases: compound concentration: 200 uM; treatment time: 3 h
ALG13 = biological target: T1, ALG13 (UniProt Q9NP73)
T1 sequence (whole entry): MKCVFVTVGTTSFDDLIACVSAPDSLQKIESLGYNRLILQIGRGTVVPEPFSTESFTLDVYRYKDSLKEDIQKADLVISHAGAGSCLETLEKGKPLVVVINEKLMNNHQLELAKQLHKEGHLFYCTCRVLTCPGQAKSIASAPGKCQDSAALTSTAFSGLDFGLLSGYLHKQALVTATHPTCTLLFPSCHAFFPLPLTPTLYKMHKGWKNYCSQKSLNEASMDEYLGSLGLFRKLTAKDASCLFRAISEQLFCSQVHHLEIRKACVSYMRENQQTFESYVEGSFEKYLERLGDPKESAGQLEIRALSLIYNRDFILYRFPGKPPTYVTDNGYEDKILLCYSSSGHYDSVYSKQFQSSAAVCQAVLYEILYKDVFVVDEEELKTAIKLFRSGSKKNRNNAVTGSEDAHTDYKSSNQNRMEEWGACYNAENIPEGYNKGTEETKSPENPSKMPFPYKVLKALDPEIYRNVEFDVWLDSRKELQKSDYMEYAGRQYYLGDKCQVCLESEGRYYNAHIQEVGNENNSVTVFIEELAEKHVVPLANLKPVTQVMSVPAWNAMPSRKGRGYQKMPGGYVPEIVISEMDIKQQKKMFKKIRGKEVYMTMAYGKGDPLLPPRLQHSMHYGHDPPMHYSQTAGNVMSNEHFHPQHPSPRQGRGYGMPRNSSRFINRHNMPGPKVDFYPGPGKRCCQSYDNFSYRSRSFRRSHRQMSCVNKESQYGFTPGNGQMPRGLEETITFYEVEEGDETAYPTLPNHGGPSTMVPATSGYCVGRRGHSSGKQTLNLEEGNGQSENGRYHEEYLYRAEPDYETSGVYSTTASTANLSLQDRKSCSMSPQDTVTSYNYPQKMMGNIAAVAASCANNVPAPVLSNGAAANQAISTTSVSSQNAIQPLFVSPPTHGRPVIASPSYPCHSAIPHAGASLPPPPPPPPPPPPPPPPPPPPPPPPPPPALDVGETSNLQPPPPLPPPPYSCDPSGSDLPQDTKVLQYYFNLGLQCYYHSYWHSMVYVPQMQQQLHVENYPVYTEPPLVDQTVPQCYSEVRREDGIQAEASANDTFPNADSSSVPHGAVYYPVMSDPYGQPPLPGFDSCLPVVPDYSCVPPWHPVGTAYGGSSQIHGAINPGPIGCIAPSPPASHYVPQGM
Summary of the method: (§1)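 Global-median-normalised Spectronaut label-free quantities were compared by unpaired t-test, and values are average log2 ratios of fragment over vehicle. Only proteins with ≥2 unique peptides were used. HEK293T lysate (495 µg per sample) was treated in triplicate with fragment at 200 µM or vehicle for 3 h and then with Biotin-Ahx-Ub-VS at 0.5 µM final for 1 h. Labelled DUBs were then NeutrAvidin-enriched, digested with LysC and trypsin, and run by diaPASEF LC-MS/MS.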

ATXN3 = ATXN3 (UniProt P54252)
Summary of the method: as §1

BAP1 = biological target: T2, BAP1 (UniProt Q92560)
T2 sequence (whole entry): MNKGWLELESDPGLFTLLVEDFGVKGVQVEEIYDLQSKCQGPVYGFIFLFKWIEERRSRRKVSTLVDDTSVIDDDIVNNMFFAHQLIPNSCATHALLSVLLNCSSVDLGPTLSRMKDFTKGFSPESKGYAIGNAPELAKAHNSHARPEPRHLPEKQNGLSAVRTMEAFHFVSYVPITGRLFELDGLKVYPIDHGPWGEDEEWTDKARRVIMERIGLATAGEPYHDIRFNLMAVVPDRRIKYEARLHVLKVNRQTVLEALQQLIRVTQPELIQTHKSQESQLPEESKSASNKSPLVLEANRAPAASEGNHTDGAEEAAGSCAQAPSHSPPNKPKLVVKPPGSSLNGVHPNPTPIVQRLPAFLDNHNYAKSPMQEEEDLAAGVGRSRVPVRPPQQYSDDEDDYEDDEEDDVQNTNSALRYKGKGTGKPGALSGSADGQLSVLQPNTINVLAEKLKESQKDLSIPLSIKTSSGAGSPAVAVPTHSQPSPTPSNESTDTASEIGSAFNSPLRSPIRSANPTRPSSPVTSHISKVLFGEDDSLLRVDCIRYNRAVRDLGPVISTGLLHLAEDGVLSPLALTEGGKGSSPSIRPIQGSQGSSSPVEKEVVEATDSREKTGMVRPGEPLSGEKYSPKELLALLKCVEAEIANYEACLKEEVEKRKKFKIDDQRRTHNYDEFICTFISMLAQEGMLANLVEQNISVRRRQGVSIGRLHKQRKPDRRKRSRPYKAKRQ
Summary of the method: as §1

EIF3F = EIF3F (UniProt O00303)
Summary of the method: as §1

EIF3H = EIF3H (UniProt O15372)
Summary of the method: as §1

FAM105A = biological target: T3, FAM105A (UniProt Q9NUU6)
T3 sequence (whole entry): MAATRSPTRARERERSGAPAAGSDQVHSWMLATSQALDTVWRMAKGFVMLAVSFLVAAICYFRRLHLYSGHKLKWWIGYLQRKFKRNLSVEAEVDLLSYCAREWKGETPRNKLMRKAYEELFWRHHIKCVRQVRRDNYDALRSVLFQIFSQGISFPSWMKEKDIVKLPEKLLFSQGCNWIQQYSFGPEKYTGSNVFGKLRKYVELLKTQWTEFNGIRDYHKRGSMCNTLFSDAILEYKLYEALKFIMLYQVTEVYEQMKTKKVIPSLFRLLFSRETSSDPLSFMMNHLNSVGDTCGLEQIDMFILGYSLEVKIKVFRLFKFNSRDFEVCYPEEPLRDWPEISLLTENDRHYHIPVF
Summary of the method: as §1

OTUB1 = OTUB1 (UniProt Q96FW1)
Summary of the method: as §1

OTUD4 = biological target: T4, OTUD4 (UniProt Q01804)
T4 sequence (whole entry): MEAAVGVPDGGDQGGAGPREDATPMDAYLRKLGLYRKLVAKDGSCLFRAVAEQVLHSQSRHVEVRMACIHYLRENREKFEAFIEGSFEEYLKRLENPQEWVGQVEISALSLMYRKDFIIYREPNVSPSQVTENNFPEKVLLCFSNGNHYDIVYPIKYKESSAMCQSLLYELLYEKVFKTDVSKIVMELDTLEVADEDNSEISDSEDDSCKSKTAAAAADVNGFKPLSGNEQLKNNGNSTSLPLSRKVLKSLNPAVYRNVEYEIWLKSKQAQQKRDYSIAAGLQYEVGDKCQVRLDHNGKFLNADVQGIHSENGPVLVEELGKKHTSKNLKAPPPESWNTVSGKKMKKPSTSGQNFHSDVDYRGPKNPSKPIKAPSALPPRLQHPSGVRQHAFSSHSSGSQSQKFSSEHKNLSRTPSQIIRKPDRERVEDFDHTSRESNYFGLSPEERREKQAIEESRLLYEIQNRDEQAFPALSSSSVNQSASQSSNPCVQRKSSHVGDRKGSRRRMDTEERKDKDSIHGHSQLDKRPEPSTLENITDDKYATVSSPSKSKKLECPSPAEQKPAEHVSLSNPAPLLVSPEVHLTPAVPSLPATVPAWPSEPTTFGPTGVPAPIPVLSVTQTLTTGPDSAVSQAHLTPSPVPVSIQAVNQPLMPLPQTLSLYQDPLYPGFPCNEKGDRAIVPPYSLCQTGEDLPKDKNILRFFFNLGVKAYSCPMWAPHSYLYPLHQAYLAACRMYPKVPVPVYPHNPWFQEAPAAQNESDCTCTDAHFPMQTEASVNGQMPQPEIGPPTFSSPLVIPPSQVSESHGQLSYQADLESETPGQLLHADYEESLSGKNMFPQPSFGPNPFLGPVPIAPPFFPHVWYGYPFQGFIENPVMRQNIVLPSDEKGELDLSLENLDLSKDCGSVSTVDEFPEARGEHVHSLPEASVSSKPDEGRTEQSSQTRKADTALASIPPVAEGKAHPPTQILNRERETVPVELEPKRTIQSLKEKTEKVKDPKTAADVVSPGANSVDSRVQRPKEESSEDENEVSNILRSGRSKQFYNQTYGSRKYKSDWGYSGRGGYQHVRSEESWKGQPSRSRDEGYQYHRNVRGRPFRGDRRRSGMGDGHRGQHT
Summary of the method: as §1

OTUD5 = biological target: T5, OTUD5 (UniProt Q96G74)
T5 sequence (whole entry): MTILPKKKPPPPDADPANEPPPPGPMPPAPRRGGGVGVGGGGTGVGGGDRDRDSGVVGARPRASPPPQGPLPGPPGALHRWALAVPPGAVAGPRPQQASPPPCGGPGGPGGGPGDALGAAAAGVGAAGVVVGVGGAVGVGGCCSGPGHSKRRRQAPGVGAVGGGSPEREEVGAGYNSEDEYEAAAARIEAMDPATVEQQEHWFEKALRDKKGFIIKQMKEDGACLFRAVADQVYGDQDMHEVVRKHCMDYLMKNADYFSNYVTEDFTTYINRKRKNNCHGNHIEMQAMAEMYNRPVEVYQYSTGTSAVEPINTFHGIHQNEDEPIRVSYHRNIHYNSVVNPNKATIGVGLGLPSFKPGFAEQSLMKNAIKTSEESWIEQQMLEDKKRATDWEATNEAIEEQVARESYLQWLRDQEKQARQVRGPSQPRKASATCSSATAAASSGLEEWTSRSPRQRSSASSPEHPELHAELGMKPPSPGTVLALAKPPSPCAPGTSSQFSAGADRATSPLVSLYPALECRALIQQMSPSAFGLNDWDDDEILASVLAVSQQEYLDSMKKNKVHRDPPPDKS
Summary of the method: as §1

Chain of EIF3H (O15372 whole entry): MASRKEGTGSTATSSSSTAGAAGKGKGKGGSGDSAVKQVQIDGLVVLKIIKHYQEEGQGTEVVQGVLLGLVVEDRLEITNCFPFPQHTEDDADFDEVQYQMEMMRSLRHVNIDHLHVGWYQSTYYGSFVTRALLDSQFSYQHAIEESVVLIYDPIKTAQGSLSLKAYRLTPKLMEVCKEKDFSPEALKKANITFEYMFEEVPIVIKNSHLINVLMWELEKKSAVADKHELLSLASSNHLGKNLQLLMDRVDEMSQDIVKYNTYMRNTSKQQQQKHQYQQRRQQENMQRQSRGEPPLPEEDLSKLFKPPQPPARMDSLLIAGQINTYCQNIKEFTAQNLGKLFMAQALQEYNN
Chain of EIF3F (O00303 whole entry): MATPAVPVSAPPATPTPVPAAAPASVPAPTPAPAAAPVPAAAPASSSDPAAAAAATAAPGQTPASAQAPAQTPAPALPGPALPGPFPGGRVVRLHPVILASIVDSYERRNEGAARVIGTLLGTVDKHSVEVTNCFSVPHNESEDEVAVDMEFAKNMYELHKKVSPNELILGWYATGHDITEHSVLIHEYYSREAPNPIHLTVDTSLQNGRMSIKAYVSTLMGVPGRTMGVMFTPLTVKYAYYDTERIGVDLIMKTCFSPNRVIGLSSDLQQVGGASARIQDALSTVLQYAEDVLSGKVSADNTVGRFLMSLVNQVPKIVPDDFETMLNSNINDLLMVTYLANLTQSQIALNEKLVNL
Chain of ATXN3 (P54252 whole entry): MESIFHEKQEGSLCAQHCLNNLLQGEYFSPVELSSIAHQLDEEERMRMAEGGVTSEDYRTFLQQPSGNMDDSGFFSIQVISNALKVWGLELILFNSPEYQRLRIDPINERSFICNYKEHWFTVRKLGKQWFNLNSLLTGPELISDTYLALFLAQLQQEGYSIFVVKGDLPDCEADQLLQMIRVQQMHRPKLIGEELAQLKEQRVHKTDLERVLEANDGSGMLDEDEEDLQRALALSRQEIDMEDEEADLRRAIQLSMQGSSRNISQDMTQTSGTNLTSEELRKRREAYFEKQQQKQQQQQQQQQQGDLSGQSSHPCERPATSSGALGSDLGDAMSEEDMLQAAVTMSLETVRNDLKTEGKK
Chain of OTUB1 (Q96FW1 whole entry): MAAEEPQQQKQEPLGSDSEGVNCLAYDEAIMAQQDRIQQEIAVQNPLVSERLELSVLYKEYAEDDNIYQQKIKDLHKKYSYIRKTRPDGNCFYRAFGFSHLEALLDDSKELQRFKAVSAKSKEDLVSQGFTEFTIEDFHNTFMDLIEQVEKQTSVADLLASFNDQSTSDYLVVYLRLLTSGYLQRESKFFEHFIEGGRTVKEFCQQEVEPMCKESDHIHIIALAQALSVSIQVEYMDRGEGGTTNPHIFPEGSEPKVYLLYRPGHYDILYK

With O=C(CCl)Nc1ccc(F)cc1F the “log2 ratio of Biotin-Ahx-Ub-VS probe labelling” value (“log2 ratio” for short) (ALG13) was 0.182, the “log2 ratio” value (ATXN3) was -0.351 and the “log2 ratio” value (BAP1) was -2.82 (active). For the same compound, the “log2 ratio” value (EIF3F) was -0.155, the “log2 ratio” value (EIF3H) was 0.108 and the “log2 ratio” value (FAM105A) was 0.102. For the same compound, the “log2 ratio” value (OTUB1) was -0.293, the “log2 ratio” value (OTUD4) was -0.268 and the “log2 ratio” value (OTUD5) was -0.5.
